Results on four compounds are retold here after PubChem BioAssay (NCATS).

Assay [1] is described as follows: AP1 Signaling Pathway (AID 357; active = well fitted curve in either direction with a large enough effect, not every such curve was filed as active; note: % is set by controls: 0 for no effect and ±100 for the full control effect). Summed up:
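ME-180 cells with beta-lactamase reporter under AP-1 response element, stimulated with EC50 EGF; compounds tested in titration series, 5 h at 37 °C. CCF4 substrate added 2.5 h at room temperature; 460/530 nm emission ratio gave %activity and AC50.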

A short description of assay [2]: NFAT Signaling Pathway (AID 444; active = well fitted curve in either direction with a large enough effect, not every such curve was filed as active;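 note: carbachol stimulus at about its EC50 of 1 µM final; % is set by controls: 0 for no effect and ±100 for the full control effect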). Particulars: Jurkat NFAT-bla M1, carbachol, beta-lactamase ratio, 5 h; at 17.2 µM (top of the series) unless noted. Summed up:
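Read-out: CCF4 FRET ratio (460 nm/530 nm) after 1 h RT dye loading, used for %activity and AC50 from titration series. Cells: Jurkat NFAT-β-lactamase/M1 line, treated with compound plus 1 uM carbachol for 5 h, 37 °C.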

Assay [3] is described as follows: Stat Signaling Pathway (AID 446; active = well fitted curve in either direction with a large enough effect, not every such curve was filed as active;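 note: ME-180 cervical cancer cells given 40 pM IL-6 alongside compound; SIE-controlled beta-lactamase reporter measured as 460/530 nm FRET emission ratio; % is set by controls: 0 for no effect and ±100 for the full control effect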). Summed up: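 Emission at 460 and 530 nm (excitation 405 nm) reports SIE-controlled beta-lactamase in ME-180 cells. Cells received compound with 40 pM IL-6 for 5 hrs at 37 C; data scaled between 300 pM IL-6 and 125 nM JAK-inhibitor controls.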
Assay [4] has as its target Glucocorticoid receptor (Homo sapiens) (UniProt P04150). The assay can be described thus: GR-GFP Redistribution (AID 450;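 active = compounds whose dose series gives a full or clear partial fitted curve of increased nuclear translocation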; note: potency is the fitted concentration of half-maximal effect). The settings on record: U2OS GR-GFP nuclear translocation, laser cytometry, 2 h.
Assay [5] has as its target Mitogen-activated protein kinase 10 (Mus musculus) (UniProt Q61831). The assay is described as follows: JNK3 AlphaScreen Assay (AID 530; active = well fitted curve in either direction with a large enough effect, not every such curve was filed as active;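 note: kinase came from lysate of stimulated human HepG2 cells; signal reports phosphorylation of biotinylated GST-cJun 1-79 at Ser73 with 10 µM ATP; % is set by controls: 0 for no effect and ±100 for the full control effect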). Summed up: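 Kinase buffer: 20 mM Tris-HCl pH 7.6, 10 mM MgCl2, 1 mM DTT, 0.1 mM Na3VO4, 0.01% Tween-20; ATP 10 uM. Substrate biotin-GST-cJun(1-79), enzyme from activated HepG2 lysates. Detection by Ser73 phospho-antibody AlphaScreen.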

Assay [6] deals with 3',5'-cyclic-AMP phosphodiesterase 4B (Homo sapiens) (UniProt Q07343). The assay can be described thus: qHTS Assay for Inhibitors of PDE-IV (AID 607; active = well fitted activation curve with a large enough effect in the main read-out, with a control signal flat, not every such curve was filed as active; note: % of control where 0% means no effect). In outline: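 The readout is membrane depolarisation from a cAMP-sensing CNG channel, detected with a potential dye at ex 535/em 590. Cells were HEK293-derived (endogenous PDE-IV) at 1000 cells/well, titrated up to 22.9 uM final.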
Sequence of 3',5'-cyclic-AMP phosphodiesterase 4B (Homo sapiens) (Q07343 whole entry, looked up): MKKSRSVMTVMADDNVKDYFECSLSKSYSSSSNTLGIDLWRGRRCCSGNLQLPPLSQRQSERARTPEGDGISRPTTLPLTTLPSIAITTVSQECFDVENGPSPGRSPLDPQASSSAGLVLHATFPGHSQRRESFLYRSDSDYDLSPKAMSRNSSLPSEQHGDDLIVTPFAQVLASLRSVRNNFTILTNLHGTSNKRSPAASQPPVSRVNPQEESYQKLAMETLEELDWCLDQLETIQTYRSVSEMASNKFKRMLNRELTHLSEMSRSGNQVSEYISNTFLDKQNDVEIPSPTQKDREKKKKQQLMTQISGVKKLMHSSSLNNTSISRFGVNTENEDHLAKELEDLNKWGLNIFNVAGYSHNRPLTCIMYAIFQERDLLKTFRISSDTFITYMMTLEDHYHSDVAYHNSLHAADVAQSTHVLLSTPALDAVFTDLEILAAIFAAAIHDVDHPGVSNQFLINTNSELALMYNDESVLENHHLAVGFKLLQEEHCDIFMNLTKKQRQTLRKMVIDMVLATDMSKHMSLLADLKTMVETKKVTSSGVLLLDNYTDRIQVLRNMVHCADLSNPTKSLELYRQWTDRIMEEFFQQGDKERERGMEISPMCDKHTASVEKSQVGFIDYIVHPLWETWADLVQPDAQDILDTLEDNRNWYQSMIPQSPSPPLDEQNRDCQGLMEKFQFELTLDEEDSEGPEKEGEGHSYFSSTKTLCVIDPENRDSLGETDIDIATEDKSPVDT
On the technique in general: In qHTS, concentration-response curves come from the screen itself.

Assay [7] in a line: qHTS Assay for Lipid Storage Modulators (AID 1519; calls by dose curve). Particulars: Drosophila S3 cells, BODIPY lipid droplet/cell ratio, laser cytometry, cells loaded with oleic acid; for activity change, negative = inhibition: at 25.7 µM (top of the series). In outline: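 Cells seeded at 5,000 per well were treated with compounds over a concentration series and loaded with oleic acid (400 uM, as added). Lipid droplet fluorescence (488 nm excitation, 500-530 nm channel) was read by laser-scanning cytometry and normalized to 20 uM Triacsin C.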

Assay [8] concerns the target Ubiquitin carboxyl-terminal hydrolase 1 (Homo sapiens) (UniProt O94782). The assay is described as follows: Inhibitors of USP1/UAF1: Pilot qHTS (AID 504865).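 Note: rhodamine fluorescence freed from ubiquitin-rhodamine substrate followed over time; top concentration of the series differs between compounds; % is set by controls: 0 for no effect and ±100 for the full control effect; nearly all actives have a fitted effect of over 35% in size.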 In outline:
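Enzyme-free wells gave the negative control, while test wells held 1nM USP1/UAF1 preincubated with compound for 15 min at room temperature. Ub-Rho at 150nM final started the reaction, and fluorescence at 480/540 nm was recorded kinetically.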

Assay [9] can be described thus: qHTS profiling for inhibitors of Plasmodium falciparum proliferation (AID 504749).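 Note: 0% = DMSO vehicle and full inhibition = artemisinin control; nearly all actives have a fitted effect of over 60% in size.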 Particulars: P. falciparum in erythrocytes, SYBR Green DNA, 72 h. Summed up: (§1)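 In a 72 h erythrocytic culture (37 C, humidified, 5% CO2) at 2.5% hematocrit and 0.3% starting parasitemia, compounds were tested; SYBR Green I in detergent lysis buffer stained parasite DNA overnight.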

The next assay concerns C2A. The description is as above. Particulars: P. falciparum in erythrocytes, SYBR Green DNA, 72 h; series mostly up to 12.8 µM. Summed up:
as §1

For another assay, the system named is CP191. The assay is described as above. The settings on record: P. falciparum in erythrocytes, SYBR Green DNA, 72 h; series mostly up to 12.8 µM. Summed up: as §1
In the next assay the test system is CP217. The assay is described as above. The settings on record: P. falciparum in erythrocytes, SYBR Green DNA, 72 h; series mostly up to 12.8 µM. In outline:
as §1

Another assay concerns CP238. Described as above. Particulars: P. falciparum in erythrocytes, SYBR Green DNA, 72 h; series mostly up to 12.8 µM. In outline:
as §1

The next assay relates to CP250. Described as above. Particulars: P. falciparum in erythrocytes, SYBR Green DNA, 72 h; series mostly up to 12.8 µM. Summed up: as §1
Another assay deals with CP256. Described as above. Particulars: P. falciparum in erythrocytes, SYBR Green DNA, 72 h; series mostly up to 12.8 µM. Summed up:
as §1

The next assay concerns FAB9. The description is as above. Particulars: P. falciparum in erythrocytes, SYBR Green DNA, 72 h; series mostly up to 12.8 µM. Summed up:
as §1

The next assay concerns JCK. The description is as above. Particulars: P. falciparum in erythrocytes, SYBR Green DNA, 72 h; series mostly up to 12.8 µM. In outline:
as §1

Another assay concerns PC49. Described as above. Particulars: P. falciparum in erythrocytes, SYBR Green DNA, 72 h; series mostly up to 12.8 µM. Summed up:
as §1

In another assay the test system is SC27B. The description is as above. Particulars: P. falciparum in erythrocytes, SYBR Green DNA, 72 h; series mostly up to 12.8 µM. In outline: as §1
Assay [10] deals with Glucocorticoid receptor (Homo sapiens) (UniProt P04150). The assay is described as follows: GR-EFC Redistribution (AID 451; calls by dose curve; note: potency is the fitted concentration of half-maximal effect). The settings on record: CHO-K1 GR-EFC translocation, beta-gal luminescence, 2 h. In outline: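 Translocation of GR-ED fusion to nuclear EA restores b-gal, read by luminescence after 1 h room-temperature detection. Engineered CHO-K1 biosensor cells, 1,000/well, exposed 2 h at 37 C to titrations up to 46 uM final.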
Sequence of Glucocorticoid receptor (Homo sapiens) (P04150 whole entry, looked up, the tested form may be a part): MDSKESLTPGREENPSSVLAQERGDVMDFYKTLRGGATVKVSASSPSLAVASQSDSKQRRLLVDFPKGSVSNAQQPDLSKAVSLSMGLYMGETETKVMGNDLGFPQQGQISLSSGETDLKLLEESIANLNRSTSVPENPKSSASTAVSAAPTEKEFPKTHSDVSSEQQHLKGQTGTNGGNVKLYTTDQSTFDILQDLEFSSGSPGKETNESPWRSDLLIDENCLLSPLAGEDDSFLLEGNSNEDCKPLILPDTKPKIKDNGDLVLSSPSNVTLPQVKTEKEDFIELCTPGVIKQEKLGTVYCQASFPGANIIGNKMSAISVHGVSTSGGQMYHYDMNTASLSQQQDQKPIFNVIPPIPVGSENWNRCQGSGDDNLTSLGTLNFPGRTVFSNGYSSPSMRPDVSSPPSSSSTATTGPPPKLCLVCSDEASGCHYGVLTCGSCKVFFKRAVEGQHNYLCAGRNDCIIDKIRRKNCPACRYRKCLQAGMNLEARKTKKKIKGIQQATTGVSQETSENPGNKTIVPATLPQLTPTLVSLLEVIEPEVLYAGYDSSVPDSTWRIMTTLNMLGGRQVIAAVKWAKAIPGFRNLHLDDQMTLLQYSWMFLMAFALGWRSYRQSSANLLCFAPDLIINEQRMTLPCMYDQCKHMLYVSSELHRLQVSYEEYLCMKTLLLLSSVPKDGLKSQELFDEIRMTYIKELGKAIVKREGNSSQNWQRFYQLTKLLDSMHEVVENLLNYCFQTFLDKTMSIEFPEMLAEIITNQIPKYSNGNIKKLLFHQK

Setting [11] is: measured here: cell count channel max response.
Where [12] appears, read: measured here: lipid channel max response.
The mark [13] stands for this setting: at 12.8 µM (top of the series), parasite line A.
Where [14] appears, read: at 12.8 µM (top of the series), parasite line B.

SMILES strings stand for the structures. Where “and” joins values, the source holds several entries; their conditions need not be identical. Equal values may be shown once. Inconclusive results are not listed. Calls of active or inactive are those of the source. Unless noted, calls come from the whole dose curve; as a rule, active = well fitted inhibition curve with a large enough effect; inconclusive = small, poorly fitted or top-dose-only effect; inactive = flat fitted curve, though single readings scatter. Some results are limits rather than exact numbers.

Sequence of Ubiquitin carboxyl-terminal hydrolase 1 (Homo sapiens) (O94782 whole entry, looked up): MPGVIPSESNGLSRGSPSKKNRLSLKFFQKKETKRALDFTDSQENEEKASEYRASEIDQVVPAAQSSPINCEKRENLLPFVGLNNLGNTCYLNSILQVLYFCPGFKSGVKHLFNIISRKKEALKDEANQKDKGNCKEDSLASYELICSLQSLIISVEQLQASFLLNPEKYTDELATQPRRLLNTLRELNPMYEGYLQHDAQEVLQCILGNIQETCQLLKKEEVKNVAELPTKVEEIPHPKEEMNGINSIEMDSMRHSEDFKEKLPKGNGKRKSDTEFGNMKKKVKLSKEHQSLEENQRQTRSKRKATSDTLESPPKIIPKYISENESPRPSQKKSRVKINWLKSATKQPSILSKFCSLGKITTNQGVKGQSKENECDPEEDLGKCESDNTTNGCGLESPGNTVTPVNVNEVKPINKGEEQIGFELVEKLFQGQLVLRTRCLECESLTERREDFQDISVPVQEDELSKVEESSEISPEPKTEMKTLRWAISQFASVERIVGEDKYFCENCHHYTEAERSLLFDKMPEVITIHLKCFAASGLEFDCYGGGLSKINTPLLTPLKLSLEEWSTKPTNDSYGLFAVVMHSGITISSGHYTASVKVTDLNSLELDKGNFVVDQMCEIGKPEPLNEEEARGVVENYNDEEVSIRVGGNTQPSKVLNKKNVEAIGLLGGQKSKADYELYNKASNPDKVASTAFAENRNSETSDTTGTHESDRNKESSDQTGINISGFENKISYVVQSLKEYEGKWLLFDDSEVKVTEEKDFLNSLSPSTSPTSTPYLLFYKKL

As for `Cc1ccc2c(c1)c1c3n2CCN[C@H]3CCC1`, the outcome in assay [1], in [3] and in assay [6] was inactive. Besides, the figures for the activity change, negative = inhibition in assay [2] and in assay [7] were -11.2% (inactive) and -2.69% (inactive), respectively. Moreover, the Potency in assay [4] is > 20.6 µM (inactive) and > 46 µM (inactive). Moreover, the Potency entry (in [5]; in assay [8]; in the assay with C2A; with CP191; with CP217; in the assay with CP238) was “inactive” each time. In addition, the Potency result in the assay on CP250, with CP256, with FAB9, in the assay with JCK, with PC49 and with SC27B was “inactive” in each case. The max response in [7] (setting [11]) was -5.65%; in assay [7] (setting [12]), -6.69%. Further, the activity, negative = inhibition was -1.32% (inactive) in assay [9] (at 28.7 µM (top of the series), parasite line A) and 1.18% (inactive) in assay [9] (at 28.7 µM (top of the series), parasite line B).

`Cc1ncc([N+](=O)[O-])n1C[C@H](O)CCl`: the call in assay [1], in [3] and in [6] was inactive. Besides, the activity change, negative = inhibition is -7.59% (inactive) in assay [2] and -1.27% (inactive) in assay [7]. Further, in assay [4], the Potency is > 20.6 µM (inactive). In addition, the Potency result (in assay [5]; in assay [8]; with C2A; in the assay with CP191; in the assay with CP217; in the assay on CP238) was “inactive” each time. Also, the Potency entry in the assay on CP250, with CP256, with FAB9, in the assay with JCK, with PC49 and in the assay on SC27B was “inactive” each time. The max response turned out to be 8.08% in [7] (setting [11]) and 6.22% in [7] (setting [12]). The activity, negative = inhibition in [9] (setting [13]) was 1% (inactive); in assay [9] (setting [14]) it was 10.5% (inactive).

On to `Cc1c(O)c(=O)n(-c2ccccc2)n1C`, for which the result in assay [1], in assay [3] and in [6] was inactive. The activity change, negative = inhibition in assay [2] was -1.71% (inactive); in assay [7] it was -0.744% (inactive). Moreover, the Potency in [10] is > 20.6 µM (inactive). The Potency result in [5] and in [8] was “inactive” in each case. Besides, the max response in [7] (setting [11]) stood at 20.7%; in assay [7] (setting [12]), 19.1%.

Consider `CCN[C@@H]1CN(CCCOC)S(=O)(=O)c2sc(S(N)(=O)=O)cc21`, for which the outcome in assay [1], in [3] and in [6] was inactive. Moreover, the activity change, negative = inhibition in [2] was -3.14% (inactive); in [7], 1.92% (inactive). In addition, in assay [4], the Potency was > 20.6 µM (inactive). The Potency result (in assay [5]; in assay [8]; with C2A; in the assay on CP191; with CP217; with CP238) was “inactive” each time. Besides, the Potency entry in the assay with CP250, in the assay with CP256, in the assay with FAB9, in the assay on JCK, with PC49 and in the assay on SC27B was “inactive” in each case. In addition, the max response in [7] (setting [11]) was -3.42%; in assay [7] (setting [12]), -8.18%. In addition, the activity, negative = inhibition was -7.28% (inactive) in [9] (setting [13]) and 4.88% (inactive) in assay [9] (setting [14]).
